Cycloheximide cs – affects cycloheximide protein synthesis inhibition readout, counter-screen | cell reporter, cycloheximide protein synthesis inhibition counterscreen | max response, % | actives 12% (n = 300,000) | AID 2314; in the data active means max response mostly above about 13%, no sharp cut-off; inactive means mostly below about 14%; further: read at 38.3 µM for the half of the compounds with a filed dose; 0% is about no effect
Pf growth 96h – inhibits malaria parasite growth, 96 h; actives 6.9% (n = 320,000); Potency, µM (series often up to 28.7 µM), for the others: top-dose activity change, negative = inhibition, usual class: inhibitors; AID 504834; P. falciparum luciferase reporter growth, 96 h; further: potency means the concentration at half of the fitted maximal effect; on the % scale 0 is the no-effect control and ±100 the full control effect
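96 h incubation, 37 C, 5% CO2, of luciferase-reporter P. falciparum-infected RBCs (2% hematocrit, 0.05% parasitemia final) with test compounds; endpoint luminescence.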
Pf growth 48h – P. falciparum growth inhibition at 48 hours (one generation); P. falciparum luciferase growth in erythrocytes, 48 h; Potency, µM (highest dose often 28.7 µM), for the others: at the top dose activity change, negative = inhibition, hits mostly inhibitors; actives 5.9% (n = 310,000); AID 504832; further: potency means the concentration at half of the fitted maximal effect; on the % scale 0 is the no-effect control and ±100 the full control effect
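Luciferase-expressing parasites in RBCs, 2% Hct / 0.1% parasitemia final; RPMI 1640 + 0.5% Albumax; 37 C, 5% CO2, one generation; luminescence read-out, lower signal = inhibition.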
HCMV antiviral – human cytomegalovirus inhibition; actives 4.5% (n = 410,000); HFF cells, HCMV-luciferase reporter, 72 h; active compounds read low; activity change, negative = inhibition, % at 57.5 µM; in the data active means activity change below about -60%; inconclusive means no clear call, values can overlap the other calls; inactive means above about -39%; further: on the % scale 0 is the no-effect control and ±100 the full control effect
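Two-dose cell screen: HFF monolayers treated with compounds and infected with luciferase-expressing HCMV at 1 PFU/cell, 72 h at 37C, then lysed for luciferase measurement.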
HCV inhibitor – blocks hepatitis C virus | actives 3.4% (n = 340,000) | Potency, µM (highest dose often 41.8 µM), inactives show at the highest dose activity change, negative = inhibition, actives largely listed as inhibitors | Huh7.5.1 HCVcc-Cre infection, luciferase reporter, 44 h; further: potency means the concentration at half of the fitted maximal effect; on the % scale 0 is the no-effect control and ±100 the full control effect
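Infectious HCV cell culture screen: compound-treated cells (1,000/well, pre-plated 4 h) are infected with HCVcc-Cre at roughly 0.5 moi and grown 44 h. Infection is quantified by luciferase signal after 15 min substrate incubation at room temperature.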
Shiga inhibitor – blocks Shiga toxin action in Vero cells; Vero cells, Shiga toxin protein synthesis inhibition reporter; inhibition, % at 38.7 µM; actives 9.2% (n = 290,000); AID 2315; in the data active means inhibition mostly above about 28%, no sharp cut-off; inactive means mostly below about 43%; further: 0% is about no effect
The depositor's hits bear a star; u = inconclusive; x = no result given; [ ] = remark or other dose. Only some compounds are listed: those with a hit (about 21% of all), similar ones and a draw of the others. Unless noted, the call rests on the fitted dose curve; in most records, active means well fitted inhibition curve with a large enough effect; inconclusive means small, poorly fitted or top-dose-only effect, or another doubt; inactive means no such curve, though single readings can be large or run the other way.

SMILES	Cycloheximide cs	Pf growth 96h	Pf growth 48h	HCMV antiviral	HCV inhibitor	Shiga inhibitor
Cc1noc(C)c1-c1ccc(C(=O)NC2CCCCC2)c2occc12	x	x	x	92	x	x
CCCCCC(=O)N1C[C@H](O)[C@@H](n2cc(C3CC3)nn2)C[C@@H]1c1ccc(Cl)cc1	x	x	x	-39	x	x
COc1ccc2c(c1OC)C(=O)OC2Nc1ccccn1 (centres undefined)	4	x	15%	-2	25%	-20
CCCCOCC1CN(CCCC)S(=O)(=O)c2c(cccc2N(C)S(=O)(=O)c2ccc(C)cc2)O1 (centres undefined)	x	x	x	-7	x	x
COc1ccc(-n2c(SCC(N)=O)nc3sc4c(c3c2=O)CCN(C)C4)cc1	5	2.1µM*	u	-8	-4%	0
O=C(N/N=C/c1c[nH]c2ccccc12)c1ccn[nH]1	28*	117%	64%	41	u	46
Cc1ccccc1N1CCN(C(=S)c2ccc(-c3cccc([N+](=O)[O-])c3)o2)CC1	8	u	10µM*	30	u	36
O=C(CCCN1C(=O)/C(=C/c2ccccc2Cl)SC1=S)N1CCCC1	-2	9.3µM*	u	-109*	u	-1
NC(=O)c1c(N)sc2c1CCCCC2	1	u	6%	38	-16%	-8
CCn1c(C)c(C)c2cc(C(=O)Nc3cccc(Cl)c3)ccc21	21*	15µM*	u	22	2µM*	37
CCOC1OC(=O)C(Cl)=C1Nc1ccc(C)cc1C (centres undefined)	-3	2.3µM*	u	6	1%	-9
O=[N+]([O-])c1ccc(N/N=C2\CC3CC=CC23)c([N+](=O)[O-])c1 (centres undefined)	5	25%	25%	27	11µM*	44
O=C(C1=C(O)C(=O)N(CCCN2CCOCC2)C1c1ccccn1)c1cccs1 (centres undefined)	75*	49%	u	x	x	43*
COc1ccc(-c2nc3n(n2)C(c2ccccc2F)C(C(=O)Nc2cccnc2)=C(C)N3)cc1OC (centres undefined)	x	x	x	33	x	x
Cc1ccc(S(=O)(=O)N(CCC(=O)NCc2ccccc2F)c2ccccc2)cc1	x	u	u	0	-10%	x
COc1cc(OC)c(NC(=O)Cn2cccc2)cc1Cl	-2	u	55%	-17	-8%	-9
CC12CC3CC(C)(C1)CC(C(=O)N1CCCC1)(C3)C2	-4	12µM*	u	3	11%	-12
CN(C)c1ccc(/C=C2/C(=N\O)C3CCN2CC3)cc1	41*	86%	176%	-98*	-14%	89*
CC(=O)c1ccccc1NC(=O)COC(=O)CCC1CCCC1	x	x	x	-5	14%	x
CCc1cccc(CC)c1NC(=O)CCS(=O)(=O)c1ccc(Br)cc1	x	x	x	0	x	x
CCc1ccc(NC(=O)c2ccc(-n3cncn3)c([N+](=O)[O-])c2)cc1	x	u	12µM*	-18	u	x
Cc1ccc(S(=O)(=O)N2CCN(c3nc4ccccc4nc3-n3nc(C)cc3C)CC2)cc1	8	17%	10µM*	-16	u	-22
COc1cccc(NC(=O)C2Cc3ccccc3CN2C(=O)c2ccco2)c1 (centres undefined)	54*	-17%	u	24	-16%	79*
CCOC(=O)c1nn(-c2ccc(C)cc2)c(C)c1C(C)=O	4	-6%	-11%	51	-24%	-2
O=C(CSc1nnc(NC(=O)c2ccc(F)cc2)s1)NC1CCCC1	1	-13%	34%	-18	1%	4
SMILES	Cycloheximide cs	Pf growth 96h	Pf growth 48h	HCMV antiviral	HCV inhibitor	Shiga inhibitor
O=C(C[C@H]1C/C=C\CC[C@@H](Cc2ccc(F)cc2)C(=O)O[C@@H](c2ccccc2)CNC1=O)N[C@@H](CO)Cc1ccccc1	x	x	x	-15	39%	x
COc1ccc(O)c(-c2cc(-c3cccc(Br)c3)n[nH]2)c1	32*	u	x	12	u	29*
Cc1nc(C)c(C(=O)N/N=C/c2c[nH]c3ccccc23)s1	15	x	-1%	x	1%	-5
O=C(CCCl)N1c2ccccc2C=Cc2ccccc21	x	x	x	-71*	u	x
O=[N+]([O-])c1ccc(O)c(C2=NNC(c3ccccc3F)C2)c1 (centres undefined)	40*	22%	0%	0	u	84*
COc1nc(-c2ccc(Cl)cc2Cl)nc2ccccc12	2	u	66%	7	-17%	-11
Cc1cc(NC(=O)c2cc3ccccc3o2)cc(C)c1OCC(=O)N1CCOCC1	9	38%	-12%	-11	u	7
c1ccc(Oc2cc(-n3cccn3)ncn2)cc1	54*	x	211%	38	6%	74*
O=C(O)c1cccc(COc2ccc(CO)cc2Cl)c1	6	u	0.21µM*	24	0%	-5
Cc1ccc(C)c(NC(=O)CCS(=O)(=O)c2cccc3nsnc23)c1	x	x	x	15	x	x
Cn1cc(-c2cc3c(Nc4ccc(OC(F)(F)F)cc4)nccc3[nH]2)cn1	x	x	x	-65*	x	x
COc1cc(O)c(C(CCN2CCCC2)c2cc(OC)c(OC)c(OC)c2)c(OC)c1 (centres undefined)	-3	2.9µM*	4.1µM*	1	3%	-9
CC(=O)Nc1c(O)c2cccc3c2n(c1=O)CCC3	x	x	x	-35	4%	x
COc1ccc(C(=O)NNS(=O)(=O)c2ccc(OC)cc2)cc1	8	u	26%	-18	17%	-16
C=CCOc1ccc2ccccc2c1/C=N/O	1	19%	x	-17	-12%	10
CCc1ccc(NC(=O)c2ccc(F)c(S(=O)(=O)N3CCc4ccccc4C3)c2)cc1	x	x	x	-68*	x	x
COc1ccc(CN2CCCC(C(=O)Nc3cccc(-n4cccn4)c3)C2)cc1 (centres undefined)	-2	-12%	u	-16	u	3
COc1ccc(Oc2nc(C)nc3c2oc2ccccc23)cc1	3	-5%	-1%	-68*	8.9µM*	33
CCc1nn2c(=O)cc(COC(=O)c3ccccc3NC(=O)C3CCCCC3)nc2s1	x	x	x	-24	x	x
Cc1ccc(-c2cc(C(F)(F)F)n3nc(C(=O)NCC45CC6CC(CC(C6)C4)C5)cc3n2)cc1	x	x	x	16	x	x
CC(C)(C)OC(=O)N1CCC(c2c(C(=O)NCCN3CCOCC3)cnn2-c2ccc(F)cc2)CC1	x	x	x	-3	x	x
CC(=NNc1nc2ccccc2o1)c1cc2ccccc2cn1	x	x	x	-99*	u	x
COc1ccc(-c2cc(-c3ccc(Cl)cc3)n[nH]2)c(O)c1	37*	18%	u	89	u	92*
Cc1ccnc(Sc2ccc([N+](=O)[O-])cn2)n1	10*	13µM*	u	-96*	21%	25
C/C(CCc1ccco1)=N/NC(=O)CCC(=O)Nc1ccc(Br)cc1	-1	10µM*	4%	-28	-12%	-7
C=C(C)CSc1nc2ncccc2[nH]1	-3	-22%	3%	55	5%	12
O=C(Nc1ccccc1)Nc1nc(-c2ccccc2)cs1	45*	24%	-2%	u	-17%	39
